# Experiments:
# Experiment in all cases: DAPPL (digital affinity profiling via proximity ligation, sequencing); 10 mM Tris-HCl pH 7.5, 50 mM NaCl, 1 mM DTT, 4% glycerol, room temperature, 30 min; GST-TFs on glutathione beads, 16-mer random dsDNA library, 0.1% formaldehyde crosslink after washing; high values mean tight binding
# Conditions in all cases: protein: recombinant; tags: N-terminal GST; dsDNA, one strand shown
# [1] = biological target: T1, FEV (Homo sapiens, UniProt Q99581 1-238)
# T1 sequence: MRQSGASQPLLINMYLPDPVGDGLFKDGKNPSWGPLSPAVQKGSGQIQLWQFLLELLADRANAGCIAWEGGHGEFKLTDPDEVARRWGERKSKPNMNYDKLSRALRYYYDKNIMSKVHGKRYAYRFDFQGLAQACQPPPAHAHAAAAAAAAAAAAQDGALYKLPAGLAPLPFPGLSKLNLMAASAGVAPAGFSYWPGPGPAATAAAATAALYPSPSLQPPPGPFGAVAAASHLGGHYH
# Summary of the method: (§1)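 Binding signal is given per hexamer as its read frequency for a factor divided by its frequency in the tag-only sample. GST-fused human transcription factors were expressed in yeast, captured on glutathione beads, barcoded with DNA and pooled with that sample, then incubated with 200 nmole of a 16-mer random double-stranded DNA library in Tris/NaCl/DTT/glycerol buffer for 30 min at room temperature. The pools were then washed, crosslinked, proximity-ligated, amplified by PCR and sequenced on an Illumina NextSeq500.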
# [2] = biological target: ETV5 (Homo sapiens, UniProt P41161 1-510)
# ETV5, sequence (P41161 whole entry): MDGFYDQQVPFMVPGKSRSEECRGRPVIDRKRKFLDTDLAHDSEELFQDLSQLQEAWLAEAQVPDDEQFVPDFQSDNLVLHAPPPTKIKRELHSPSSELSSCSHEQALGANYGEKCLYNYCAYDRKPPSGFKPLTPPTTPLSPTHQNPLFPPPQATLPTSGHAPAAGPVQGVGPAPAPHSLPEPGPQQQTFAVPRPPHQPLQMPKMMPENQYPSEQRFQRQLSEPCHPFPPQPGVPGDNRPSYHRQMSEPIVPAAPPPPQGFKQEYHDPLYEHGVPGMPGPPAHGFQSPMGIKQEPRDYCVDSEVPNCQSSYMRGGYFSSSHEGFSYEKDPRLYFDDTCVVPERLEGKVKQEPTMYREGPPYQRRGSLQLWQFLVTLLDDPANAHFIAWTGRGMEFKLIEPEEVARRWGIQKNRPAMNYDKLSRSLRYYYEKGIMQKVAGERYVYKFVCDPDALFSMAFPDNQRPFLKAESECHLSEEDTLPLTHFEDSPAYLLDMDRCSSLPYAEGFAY
# Summary of the method: as §1
# [3] = biological target: T2, SPIC (Homo sapiens, UniProt Q8N5J4 1-248)
# T2 sequence: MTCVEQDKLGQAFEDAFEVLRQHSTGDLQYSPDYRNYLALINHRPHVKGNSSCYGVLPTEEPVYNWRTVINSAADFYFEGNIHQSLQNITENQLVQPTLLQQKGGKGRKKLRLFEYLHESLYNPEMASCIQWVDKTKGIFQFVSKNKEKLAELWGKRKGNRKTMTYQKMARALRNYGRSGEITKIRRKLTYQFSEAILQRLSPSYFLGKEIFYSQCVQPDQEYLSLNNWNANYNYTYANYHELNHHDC
# Summary of the method: as §1
# [4] = biological target: ELF4 (Homo sapiens, UniProt Q99607 1-663)
# ELF4, sequence (Q99607 whole entry): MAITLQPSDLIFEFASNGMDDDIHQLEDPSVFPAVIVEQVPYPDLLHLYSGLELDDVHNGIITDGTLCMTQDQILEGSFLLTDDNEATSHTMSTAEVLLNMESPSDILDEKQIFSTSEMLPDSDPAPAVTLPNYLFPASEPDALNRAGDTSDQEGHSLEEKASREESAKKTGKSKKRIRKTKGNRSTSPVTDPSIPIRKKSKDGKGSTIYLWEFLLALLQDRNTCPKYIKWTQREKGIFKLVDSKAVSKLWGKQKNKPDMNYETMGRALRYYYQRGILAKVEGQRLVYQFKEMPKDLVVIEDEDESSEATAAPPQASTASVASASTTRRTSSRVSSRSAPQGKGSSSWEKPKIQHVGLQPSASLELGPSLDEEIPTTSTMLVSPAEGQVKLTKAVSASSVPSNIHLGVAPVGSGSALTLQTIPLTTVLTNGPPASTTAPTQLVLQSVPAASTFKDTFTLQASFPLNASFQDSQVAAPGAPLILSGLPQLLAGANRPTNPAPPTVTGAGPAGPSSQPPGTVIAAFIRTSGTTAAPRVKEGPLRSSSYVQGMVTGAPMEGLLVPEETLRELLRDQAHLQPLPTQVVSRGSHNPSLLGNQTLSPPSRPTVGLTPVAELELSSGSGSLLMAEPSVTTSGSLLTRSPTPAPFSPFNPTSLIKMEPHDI
# Summary of the method: as §1
# [5] = biological target: T3, ELK4 (Homo sapiens, UniProt P28324-2 1-405)
# T3 sequence: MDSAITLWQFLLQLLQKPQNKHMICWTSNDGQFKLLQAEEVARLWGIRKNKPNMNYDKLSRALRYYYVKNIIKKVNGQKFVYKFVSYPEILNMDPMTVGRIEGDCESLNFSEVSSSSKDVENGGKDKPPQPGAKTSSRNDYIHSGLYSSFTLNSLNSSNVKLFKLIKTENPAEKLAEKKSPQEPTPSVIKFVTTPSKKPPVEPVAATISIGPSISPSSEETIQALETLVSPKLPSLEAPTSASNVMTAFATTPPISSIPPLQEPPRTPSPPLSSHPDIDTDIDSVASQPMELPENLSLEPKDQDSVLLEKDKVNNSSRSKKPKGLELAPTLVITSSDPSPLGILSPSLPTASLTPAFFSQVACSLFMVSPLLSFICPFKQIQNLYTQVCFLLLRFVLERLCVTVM
# Summary of the method: as §1
# [6] = biological target: T4, ETV2 (Homo sapiens, UniProt O00321 1-342)
# T4 sequence: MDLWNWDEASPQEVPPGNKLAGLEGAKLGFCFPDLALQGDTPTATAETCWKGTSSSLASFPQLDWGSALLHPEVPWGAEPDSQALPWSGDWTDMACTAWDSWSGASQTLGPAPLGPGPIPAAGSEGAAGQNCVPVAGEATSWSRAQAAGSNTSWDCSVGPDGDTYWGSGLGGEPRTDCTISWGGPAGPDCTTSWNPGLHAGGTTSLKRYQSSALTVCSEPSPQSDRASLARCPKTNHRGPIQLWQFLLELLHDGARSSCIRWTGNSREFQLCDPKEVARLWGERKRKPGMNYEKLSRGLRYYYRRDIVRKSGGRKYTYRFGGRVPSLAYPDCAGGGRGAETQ
# Summary of the method: as §1
# [7] = biological target: T5, ELF3 (Homo sapiens, UniProt P78545 1-371)
# T5 sequence: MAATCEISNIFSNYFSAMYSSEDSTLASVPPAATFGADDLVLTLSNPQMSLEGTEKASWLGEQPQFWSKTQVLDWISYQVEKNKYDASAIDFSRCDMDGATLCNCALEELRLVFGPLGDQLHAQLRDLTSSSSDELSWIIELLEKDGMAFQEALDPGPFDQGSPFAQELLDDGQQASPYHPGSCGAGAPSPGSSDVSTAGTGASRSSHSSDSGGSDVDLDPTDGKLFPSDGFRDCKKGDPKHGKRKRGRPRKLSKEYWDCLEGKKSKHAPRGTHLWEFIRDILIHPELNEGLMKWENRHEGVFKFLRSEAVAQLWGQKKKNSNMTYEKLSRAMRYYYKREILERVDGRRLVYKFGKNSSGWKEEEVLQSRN
# Summary of the method: as §1
# [8] = biological target: ETV1 (Homo sapiens, UniProt P50549 1-477)
# ETV1, sequence (P50549 whole entry): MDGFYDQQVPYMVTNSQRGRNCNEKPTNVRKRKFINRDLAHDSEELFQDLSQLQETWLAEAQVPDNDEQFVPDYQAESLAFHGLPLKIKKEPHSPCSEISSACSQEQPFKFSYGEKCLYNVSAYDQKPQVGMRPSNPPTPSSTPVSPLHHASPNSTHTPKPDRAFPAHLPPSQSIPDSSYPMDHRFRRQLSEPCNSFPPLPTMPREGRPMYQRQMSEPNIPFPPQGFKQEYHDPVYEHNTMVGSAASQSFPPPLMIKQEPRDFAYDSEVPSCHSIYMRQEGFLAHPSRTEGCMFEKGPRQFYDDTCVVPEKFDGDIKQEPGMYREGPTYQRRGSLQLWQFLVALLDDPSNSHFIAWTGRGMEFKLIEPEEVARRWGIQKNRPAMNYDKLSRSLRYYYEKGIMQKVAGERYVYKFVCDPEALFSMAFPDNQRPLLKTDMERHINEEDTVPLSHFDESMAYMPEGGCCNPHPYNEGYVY
# Summary of the method: as §1
# [9] = biological target: T6, ERF (Homo sapiens, UniProt P50548 1-548)
# T6 sequence: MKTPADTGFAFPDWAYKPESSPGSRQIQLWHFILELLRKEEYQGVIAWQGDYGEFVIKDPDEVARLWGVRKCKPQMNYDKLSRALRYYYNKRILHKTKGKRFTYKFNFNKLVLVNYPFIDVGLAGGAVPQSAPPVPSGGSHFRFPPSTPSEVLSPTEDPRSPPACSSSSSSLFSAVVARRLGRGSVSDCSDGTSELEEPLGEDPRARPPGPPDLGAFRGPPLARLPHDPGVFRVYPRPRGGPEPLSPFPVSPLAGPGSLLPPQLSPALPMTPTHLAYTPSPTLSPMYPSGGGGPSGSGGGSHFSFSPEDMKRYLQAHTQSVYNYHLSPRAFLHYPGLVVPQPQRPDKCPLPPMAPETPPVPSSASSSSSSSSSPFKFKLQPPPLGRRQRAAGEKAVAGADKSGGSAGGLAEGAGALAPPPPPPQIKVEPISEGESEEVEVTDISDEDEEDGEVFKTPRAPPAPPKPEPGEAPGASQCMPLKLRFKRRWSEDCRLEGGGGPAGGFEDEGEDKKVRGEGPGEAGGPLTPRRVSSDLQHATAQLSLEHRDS
# Summary of the method: as §1
# [10] = biological target: T7, ETV3L (Homo sapiens, UniProt Q6ZN32 1-361)
# T7 sequence: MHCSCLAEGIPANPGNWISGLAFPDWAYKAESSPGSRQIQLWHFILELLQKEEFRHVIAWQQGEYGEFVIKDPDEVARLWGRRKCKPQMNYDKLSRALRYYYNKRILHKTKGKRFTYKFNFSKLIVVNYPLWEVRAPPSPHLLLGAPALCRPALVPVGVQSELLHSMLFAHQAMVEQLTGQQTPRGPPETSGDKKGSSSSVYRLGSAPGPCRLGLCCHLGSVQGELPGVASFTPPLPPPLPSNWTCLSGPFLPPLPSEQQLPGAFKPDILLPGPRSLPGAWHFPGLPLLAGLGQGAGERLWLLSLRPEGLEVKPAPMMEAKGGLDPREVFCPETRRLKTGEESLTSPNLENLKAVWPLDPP
# Summary of the method: as §1
# [11] = biological target: T8, ETS2 (Homo sapiens, UniProt P15036 1-469)
# T8 sequence: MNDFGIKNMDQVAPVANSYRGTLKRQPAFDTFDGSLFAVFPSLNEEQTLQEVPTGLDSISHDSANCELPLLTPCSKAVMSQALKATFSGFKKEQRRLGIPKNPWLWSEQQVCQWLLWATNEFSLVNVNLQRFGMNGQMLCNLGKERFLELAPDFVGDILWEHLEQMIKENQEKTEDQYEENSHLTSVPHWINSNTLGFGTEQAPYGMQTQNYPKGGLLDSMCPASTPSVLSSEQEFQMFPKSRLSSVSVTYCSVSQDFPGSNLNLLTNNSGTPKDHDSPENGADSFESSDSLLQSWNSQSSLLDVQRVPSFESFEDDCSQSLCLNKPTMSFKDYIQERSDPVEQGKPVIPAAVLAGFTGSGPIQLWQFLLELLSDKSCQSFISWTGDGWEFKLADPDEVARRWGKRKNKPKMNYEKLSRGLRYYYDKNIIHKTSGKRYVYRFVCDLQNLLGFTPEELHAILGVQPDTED
# Summary of the method: as §1
# [12] = biological target: T9, SPDEF (Homo sapiens, UniProt O95238 1-335)
# T9 sequence: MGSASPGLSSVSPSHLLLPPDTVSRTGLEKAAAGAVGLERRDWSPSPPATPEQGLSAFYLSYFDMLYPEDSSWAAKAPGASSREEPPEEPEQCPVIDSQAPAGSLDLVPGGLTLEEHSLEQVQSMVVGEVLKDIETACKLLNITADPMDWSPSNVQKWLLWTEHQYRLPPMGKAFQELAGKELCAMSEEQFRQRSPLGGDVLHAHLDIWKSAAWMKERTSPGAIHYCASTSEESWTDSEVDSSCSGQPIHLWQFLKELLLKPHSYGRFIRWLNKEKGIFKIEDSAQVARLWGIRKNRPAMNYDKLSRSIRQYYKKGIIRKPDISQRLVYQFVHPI
# Summary of the method: as §1
# [13] = biological target: T10, ETV7 (Homo sapiens, UniProt Q9Y603 1-341)
# T10 sequence: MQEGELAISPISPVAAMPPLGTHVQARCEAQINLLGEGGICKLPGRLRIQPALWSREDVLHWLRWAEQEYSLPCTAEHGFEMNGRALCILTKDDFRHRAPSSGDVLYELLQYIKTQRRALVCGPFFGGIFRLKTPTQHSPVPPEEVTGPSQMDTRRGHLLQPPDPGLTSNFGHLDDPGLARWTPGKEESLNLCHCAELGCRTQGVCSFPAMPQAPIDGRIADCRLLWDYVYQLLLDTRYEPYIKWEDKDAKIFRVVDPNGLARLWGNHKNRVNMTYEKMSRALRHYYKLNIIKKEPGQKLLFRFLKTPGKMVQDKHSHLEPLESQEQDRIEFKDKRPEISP
# Summary of the method: as §1
# [14] = biological target: T11, ELF5 (Homo sapiens, UniProt Q9UKW6-2 1-255)
# T11 sequence: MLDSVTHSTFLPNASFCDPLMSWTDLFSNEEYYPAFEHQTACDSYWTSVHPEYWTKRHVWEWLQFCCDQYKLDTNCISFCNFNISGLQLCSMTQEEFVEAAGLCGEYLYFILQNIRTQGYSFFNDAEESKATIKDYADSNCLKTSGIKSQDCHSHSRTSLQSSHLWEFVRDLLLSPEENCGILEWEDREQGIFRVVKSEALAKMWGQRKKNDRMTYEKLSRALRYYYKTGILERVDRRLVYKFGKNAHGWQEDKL
# Summary of the method: as §1
# [15] = biological target: T12, ETV3 (Homo sapiens, UniProt P41162-2 1-143)
# T12 sequence: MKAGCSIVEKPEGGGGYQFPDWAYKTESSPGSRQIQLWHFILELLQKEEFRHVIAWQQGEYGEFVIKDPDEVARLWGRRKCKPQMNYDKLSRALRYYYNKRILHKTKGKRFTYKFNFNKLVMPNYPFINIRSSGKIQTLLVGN
# Summary of the method: as §1
# [16] = biological target: ETV6 (Homo sapiens, UniProt P41212 1-452)
# ETV6, sequence (P41212 whole entry): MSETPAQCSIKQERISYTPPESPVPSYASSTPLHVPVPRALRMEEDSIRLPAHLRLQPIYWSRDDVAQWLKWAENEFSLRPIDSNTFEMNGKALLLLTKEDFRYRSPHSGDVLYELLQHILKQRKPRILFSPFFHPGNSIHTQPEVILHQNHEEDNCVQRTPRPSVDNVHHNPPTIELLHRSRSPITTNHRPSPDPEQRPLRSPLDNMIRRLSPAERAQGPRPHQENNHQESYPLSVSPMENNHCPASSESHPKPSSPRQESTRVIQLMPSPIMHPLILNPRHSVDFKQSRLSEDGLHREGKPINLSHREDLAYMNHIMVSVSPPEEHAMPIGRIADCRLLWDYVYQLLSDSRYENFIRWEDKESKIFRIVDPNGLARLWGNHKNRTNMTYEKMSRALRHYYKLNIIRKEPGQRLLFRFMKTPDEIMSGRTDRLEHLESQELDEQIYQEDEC
# Summary of the method: as §1
sequence,measurement,setting,value
CCGGAC,binding signal,[1],"2.05 fold enrichment (6-mer frequency, TF over GST control)"
same,binding signal,[2],"1.57 fold enrichment (6-mer frequency, TF over GST control)"
same,binding signal,[3],"1.22 fold enrichment (6-mer frequency, TF over GST control)"
same,binding signal,[4],"1.44 fold enrichment (6-mer frequency, TF over GST control)"
same,binding signal,[5],"1.15 fold enrichment (6-mer frequency, TF over GST control)"
same,binding signal,[6],"1.39 fold enrichment (6-mer frequency, TF over GST control)"
same,binding signal,[7],"1.45 fold enrichment (6-mer frequency, TF over GST control)"
same,binding signal,[8],"1.53 fold enrichment (6-mer frequency, TF over GST control)"
same,binding signal,[9],"1.4 fold enrichment (6-mer frequency, TF over GST control)"
same,binding signal,[10],"1.48 fold enrichment (6-mer frequency, TF over GST control)"
same,binding signal,[11],"1.52 fold enrichment (6-mer frequency, TF over GST control)"
same,binding signal,[12],"2.1 fold enrichment (6-mer frequency, TF over GST control)"
same,binding signal,[13],"1.39 fold enrichment (6-mer frequency, TF over GST control)"
same,binding signal,[14],"1.77 fold enrichment (6-mer frequency, TF over GST control)"
same,binding signal,[15],"1.6 fold enrichment (6-mer frequency, TF over GST control)"
same,binding signal,[16],"1.41 fold enrichment (6-mer frequency, TF over GST control)"
CACTAC,binding signal,[1],"1.35 fold enrichment (6-mer frequency, TF over GST control)"
same,binding signal,[2],"1.3 fold enrichment (6-mer frequency, TF over GST control)"
same,binding signal,[3],"1.14 fold enrichment (6-mer frequency, TF over GST control)"
same,binding signal,[4],"1.27 fold enrichment (6-mer frequency, TF over GST control)"
same,binding signal,[5],"1.37 fold enrichment (6-mer frequency, TF over GST control)"
same,binding signal,[6],"1.34 fold enrichment (6-mer frequency, TF over GST control)"
same,binding signal,[7],"1.3 fold enrichment (6-mer frequency, TF over GST control)"
same,binding signal,[8],"1.21 fold enrichment (6-mer frequency, TF over GST control)"
same,binding signal,[9],"1.33 fold enrichment (6-mer frequency, TF over GST control)"
same,binding signal,[10],"1.29 fold enrichment (6-mer frequency, TF over GST control)"
same,binding signal,[11],"1.31 fold enrichment (6-mer frequency, TF over GST control)"
same,binding signal,[12],"1.14 fold enrichment (6-mer frequency, TF over GST control)"
same,binding signal,[13],"1.27 fold enrichment (6-mer frequency, TF over GST control)"
same,binding signal,[14],"1.26 fold enrichment (6-mer frequency, TF over GST control)"
same,binding signal,[15],"1.26 fold enrichment (6-mer frequency, TF over GST control)"
same,binding signal,[16],"1.24 fold enrichment (6-mer frequency, TF over GST control)"

# From PMC7862700, “An all-to-all approach to the identification of sequence-specific readers for epigenetic DNA modifications on cytosine”
